Experiment [1] in a line: P-glycoprotein substrates identified in KB-3-1 adenocarcinoma cell line, qHTS therapeutic library screen (AID 1346986). Note: nearly all actives have a fitted effect of over 60% in size. The essentials:
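Counter-screen: cherry-picked hits retested in the KB pair and in HEK-293 pcDNA/MDR-19 cells ± tariquidar. Primary screen used 72 h CellTiter-Glo viability in KB-3-1 and KB-8-5-11.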
For orientation: Quantitative high-throughput screening tests each substance at several concentrations.

Experiment [2] in a line: P-glycoprotein substrates identified in KB-8-5-11 adenocarcinoma cell line, qHTS therapeutic library screen (AID 1346987). Note: nearly all actives have a fitted effect of over 65% in size. The essentials: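 KB-8-5-11: colchicine-selected sub-line of KB-3-1 over-expressing P-gp; assay medium lacked colchicine. 72 h drug exposure at 37 degree C, CellTiter-Glo.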

Records with an inconclusive call do not appear. Active and inactive are the calls of the source. Calls come from the whole dose curve; as a rule, active = well fitted curve in the direction sought with a large enough effect; inconclusive = small, poorly fitted or top-dose-only effect, or another doubt; inactive = no such curve, though single readings can be large; an effect the other way counts as inactive or inconclusive.

Take `C=C1C(=O)OC[C@H]2C(C(=O)O)=CC3CC(C)(C)C[C@@]132` (some centres undefined): the Potency entry in experiment [1] and in experiment [2] was “inactive” throughout.

As to `CC1(CO)CCCC2(C)C3COC(=O)C3=CC(O)C12` (centres undefined), the Potency entry in experiment [1] and in experiment [2] was “inactive” throughout.

With `O=C(NCCN1CCCC1)c1cc(-c2ccc(CN3CCOCC3)cc2)nc2ccc(F)cc12`, the Potency result in experiment [1] and in experiment [2] was “inactive” throughout.

On to `C=C(CO)C(=O)O[C@H]1C[C@@]23O[C@@H]2CC/C(=C/[C@H]2OC(=O)C(=C)[C@H]12)CO[C@H]3O`, for which the Potency entry in experiment [1] and in experiment [2] was “inactive” in each case.

As to `C=C[C@@]1(C)CCC2=C([C@H]1OC(C)=O)[C@H](OC(C)=O)CC1[C@](C)(C(=O)OC)CC[C@H](OC(C)=O)[C@]21C` (some centres undefined), the Potency entry in experiment [1] and in experiment [2] was “inactive” throughout.

`CC1(C)C[C@@H]2[C@H](C1)[C@@]1(C)C[C@]13C(O)OC[C@]3(O)[C@H]2O` (some centres undefined): the Potency result in experiment [1] and in experiment [2] was “inactive” each time.

On to `CCOC(=O)C1=C(N)Oc2ccc(Cl)cc2C1C(C#N)C(=O)OCC` (centres undefined), for which the Potency entry in experiment [1] and in experiment [2] was “inactive” throughout.

Regarding `CC1OC(O[C@@H]2[C@H](O)[C@@H](OC3OC(CO)C(O)C(O)C3O)[C@H](OC(=O)[C@]34CCC(C)(C)C[C@H]3C3=CCC5[C@@]6(C)CC[C@H](O[C@@H]7O[C@H](C(=O)O)[C@@H](O)[C@H](O[C@@H]8OC[C@@H](O)[C@H](O)[C@H]8O)[C@H]7O[C@@H]7O[C@H](CO)[C@H](O)[C@H](O)[C@H]7O)[C@@](C)(C=O)C6CC[C@@]5(C)[C@]3(C)C[C@H]4O)O[C@@H]2C)C(O)C(O)C1OC1OCC(O)C(O)C1O` (some centres undefined), the outcome in experiment [1] and in experiment [2] was “inactive [at 5.11 µM]” throughout.

Regarding `OC[C@H]1O[C@@H](OCc2ccccc2)[C@H](O[C@@H]2OC[C@@H](O)[C@H](O)[C@H]2O)[C@@H](O)[C@@H]1O`, the Potency entry in experiment [1] and in experiment [2] was “inactive” each time.

On to `CCC(C)/C=C(C)/C=C/C1=CC2=C(Cl)C(=O)C(C)(OC(C)=O)C(=O)C2=CN1CCCCC(N)C(=O)O` (centres undefined), for which the Potency entry in experiment [1] and in experiment [2] was “inactive” in each case.

In the case of `C=CC(C)(C)C12Nc3c(ccc4c3OC(C)(C)C=C4)C1(O)CC1C(=O)N3CCCC3C(=O)N12` (centres undefined), the Potency entry in experiment [1] and in experiment [2] was “inactive” each time.

`CC(C)NC(=O)c1ccc(C#Cc2ccncc2)cn1`: the Potency entry in experiment [1] and in experiment [2] was “inactive” each time.

In the case of `C=C(CCO[C@@H]1O[C@H](CO)[C@@H](O)[C@H](O)[C@H]1O)C(=O)O`, the Potency result in experiment [1] and in experiment [2] was “inactive” in each case.

Consider `CC1(C)O[C@H]2CC(=O)OC[C@@]23C1=C(O)C(=O)[C@]1(C)C3CC[C@@]2(C)[C@H](c3ccoc3)OC(=O)[C@H]3O[C@]321` (some centres undefined), for which the Potency entry in experiment [1] and in experiment [2] was “inactive” throughout.

With `COc1cc(O)cc2c1C(=O)OC(C)CCCCCCC2` (centres undefined), the Potency result in experiment [1] and in experiment [2] was “inactive” each time.

As for `COC(=O)c1cc(OC)cc(OC)c1C(=O)c1c(OC)cc2c(c1O)C1CCC(O)C(C)(O2)O1` (centres undefined), the Potency entry in experiment [1] and in experiment [2] was “inactive” in each case.

Turning to `COC(=O)c1ccc(OC)cc1O[C@@H]1O[C@H](CO[C@@H]2OC[C@@H](O)[C@H](O)[C@H]2O)[C@@H](O)[C@H](O)[C@H]1O`, the Potency entry in experiment [1] and in experiment [2] was “inactive” in each case.

As to `COc1ccc(-c2ccn(CC[C@](C)(C(=O)NO)S(C)(=O)=O)c(=O)c2)c(F)c1`, the Potency entry in experiment [1] and in experiment [2] was “inactive” throughout.

`COC(=O)C1=CO[C@@H](O[C@@H]2O[C@H](CO)[C@@H](O)[C@H](O)[C@H]2O)[C@@H]2C(CO)=CC[C@H]12`: the Potency entry in experiment [1] and in experiment [2] was “inactive” each time.

For `CC(=O)OCC1=C[C@@H]2OC(=O)C3=CO[C@@H](O[C@@H]4O[C@H](CO)[C@@H](O)[C@H](O)[C@H]4O)[C@H]1[C@@H]32`, the Potency result in experiment [1] and in experiment [2] was “inactive” each time.

As to `C=C1CC[C@@]2(OC1)O[C@H]1CC3[C@@H]4CC=C5C[C@@H](O)C[C@@H](O[C@@H]6OC[C@H](O)[C@H](O)[C@H]6O[C@@H]6O[C@@H](C)[C@H](O)[C@@H](O)[C@H]6O)[C@]5(C)C4CC[C@]3(C)[C@H]1[C@@H]2C` (some centres undefined), the Potency result in experiment [1] and in experiment [2] was “inactive” in each case.

For the compound `CC(CCc1ccc(O)cc1)O[C@@H]1O[C@H](CO[C@@H]2OC(CO)[C@H](O)[C@H]2O)[C@@H](O)[C@H](O)[C@H]1O` (some centres undefined), the Potency result in experiment [1] and in experiment [2] was “inactive” throughout.

In the case of `COc1ccc(-n2[nH]c3c(cnc4ccccc43)c2=O)cc1`, the Potency result in experiment [1] and in experiment [2] was “inactive” in each case.

As for `C=C(CC/C=C(\C)C(=O)O)C1(O)CC=C(C)CC1` (centres undefined), the Potency result in experiment [1] and in experiment [2] was “inactive” each time.

Consider `O=C(NCC(=O)N1CCCC1)Nc1ccc2ccccc2c1`, for which the Potency result in experiment [1] and in experiment [2] was “inactive” in each case.

As for `C[C@H](O)C(O)(C(=O)OCc1ccccc1NC(=O)CCC(N)C(=O)O)[C@H](C)O` (some centres undefined), the Potency entry in experiment [1] and in experiment [2] was “inactive” in each case.

In the case of `CC1(C(=O)O)CC[C@]2(C(=O)OC3OC(CO)C(O)C(O)C3O)CC[C@]3(C)C(=CCC4[C@@]5(C)CC[C@H](OC6OCC(O)C(O)C6OC6OC(CO)C(O)C(O)C6O)C(C)(C)C5CC[C@]43C)C2C1` (some centres undefined), the outcome in experiment [1] and in experiment [2] was “inactive [at 9.29 µM]” each time.

These data come from PubChem BioAssay (NCATS).
